For some assays here: Measured potencies and affinities stand elsewhere.
Key:
Set-up in all cases: scale not given: direction of the effect not stated beside the values
[1] = molecular target: Protein translocase subunit SecA (Escherichia coli (strain K12)) (UniProt P10408); experiment: Assay to Identify E. coli SecA ATPase Inhibitors; type: functional; conditions: 30 µM
[2] = molecular target: T1, Ubiquitin-activating enzyme e1, putative (Leishmania donovani (strain BPK282A1)) (UniProt E9BSI1); experiment: Leishmania donovani Ubiquitin Activating Enzyme (LdE1); type: functional; conditions: 30 µM
T1 sequence (whole entry): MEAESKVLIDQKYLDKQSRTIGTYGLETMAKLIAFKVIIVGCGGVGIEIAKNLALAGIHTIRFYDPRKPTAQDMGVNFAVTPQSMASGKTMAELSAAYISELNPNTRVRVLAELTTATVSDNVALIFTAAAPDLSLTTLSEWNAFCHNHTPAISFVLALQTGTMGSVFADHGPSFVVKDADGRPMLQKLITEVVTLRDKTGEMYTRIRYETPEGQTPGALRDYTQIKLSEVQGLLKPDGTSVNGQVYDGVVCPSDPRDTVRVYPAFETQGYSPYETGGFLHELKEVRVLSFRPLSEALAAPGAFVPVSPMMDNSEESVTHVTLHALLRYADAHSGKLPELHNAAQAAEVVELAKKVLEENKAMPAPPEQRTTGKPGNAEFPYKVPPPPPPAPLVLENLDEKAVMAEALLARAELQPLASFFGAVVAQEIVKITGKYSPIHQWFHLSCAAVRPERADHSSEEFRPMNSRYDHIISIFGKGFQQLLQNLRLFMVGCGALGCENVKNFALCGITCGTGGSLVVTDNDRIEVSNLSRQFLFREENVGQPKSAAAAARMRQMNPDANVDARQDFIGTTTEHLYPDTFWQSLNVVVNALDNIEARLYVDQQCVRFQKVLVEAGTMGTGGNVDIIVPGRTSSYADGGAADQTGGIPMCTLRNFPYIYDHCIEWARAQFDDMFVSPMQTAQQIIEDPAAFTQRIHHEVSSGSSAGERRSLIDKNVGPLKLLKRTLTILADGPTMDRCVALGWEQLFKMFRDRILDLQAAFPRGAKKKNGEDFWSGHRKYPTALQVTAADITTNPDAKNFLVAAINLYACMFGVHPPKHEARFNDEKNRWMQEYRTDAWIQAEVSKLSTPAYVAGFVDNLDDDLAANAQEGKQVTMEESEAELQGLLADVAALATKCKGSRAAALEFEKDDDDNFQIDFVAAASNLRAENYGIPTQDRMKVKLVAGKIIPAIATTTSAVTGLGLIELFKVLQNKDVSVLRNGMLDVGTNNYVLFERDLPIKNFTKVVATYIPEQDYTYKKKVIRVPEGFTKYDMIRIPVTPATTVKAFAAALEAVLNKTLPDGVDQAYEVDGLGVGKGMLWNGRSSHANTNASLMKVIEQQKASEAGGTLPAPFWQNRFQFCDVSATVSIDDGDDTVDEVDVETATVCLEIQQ

[3] = molecular target: AMP-activated protein kinase, AMPK (Homo sapiens) (UniProt P54646+O43741+P54619+Q9UGJ0+Q9Y478+Q13131+Q9UGI9); experiment: AMP-dependent Kinase enzyme assay. An in vitro enzyme assay that detects ADP turnover that is directly proportional to AMPK activity. This uses naive AMPK that is activated during the assay with MK-8722; type: functional; conditions: 30 µM
[4] = molecular target: Sialic acid-binding Ig-like lectin 9 (Homo sapiens) (UniProt Q9Y336); experiment: Hs-Siglec9 ALPHAscreen SOP 20170721; conditions: 10 µM
Trypanosoma cruzi = experiment: Trypanosoma cruzi phosphomannomutase and mannose-1-phosphate guanylyltransferase assay; type: functional; conditions: 10 µM
[5] = molecular target: T2, Arginase-2, mitochondrial (Homo sapiens) (UniProt P78540); experiment: in vitro enzyme assay to detect the production of urea directly proportional to the activity of Arginase II; type: functional; conditions: 33.3 µM; also: in the data most compounds retested in dose-response had high values
T2 sequence (whole entry): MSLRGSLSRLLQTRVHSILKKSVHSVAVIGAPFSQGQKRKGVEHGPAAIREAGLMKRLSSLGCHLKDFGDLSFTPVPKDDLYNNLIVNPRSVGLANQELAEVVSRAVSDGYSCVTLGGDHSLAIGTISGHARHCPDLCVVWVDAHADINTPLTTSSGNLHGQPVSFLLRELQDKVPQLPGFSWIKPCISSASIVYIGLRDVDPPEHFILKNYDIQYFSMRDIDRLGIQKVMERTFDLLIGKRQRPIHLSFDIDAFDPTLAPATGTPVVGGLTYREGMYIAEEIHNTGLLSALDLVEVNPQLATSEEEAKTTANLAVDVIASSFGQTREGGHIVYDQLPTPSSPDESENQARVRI

[6] = molecular target: T3, Proteasome subunit beta (Trypanosoma cruzi) (UniProt O96673); experiment: Trypanosoma cruzi proteasome chymotrypsin-like activity (TcProtChymo) assay.; also: in the data most compounds retested in dose-response had high values; type: functional; conditions: 9.37 µM
T3 sequence (whole entry): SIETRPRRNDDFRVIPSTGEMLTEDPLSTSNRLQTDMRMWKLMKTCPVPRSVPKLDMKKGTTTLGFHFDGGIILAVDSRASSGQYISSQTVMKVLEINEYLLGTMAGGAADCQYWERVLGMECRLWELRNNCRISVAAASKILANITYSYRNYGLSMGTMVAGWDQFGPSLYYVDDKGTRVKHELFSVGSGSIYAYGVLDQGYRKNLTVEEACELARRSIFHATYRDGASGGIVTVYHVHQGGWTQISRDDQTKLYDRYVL

Homo sapiens = species on record: Homo sapiens; experiment: To identify inhibition of the IFN signalling (Jak-Stat) pathway via expression of an eGFP reporter gene under the control of an IFN-stimulated response element (ISRE) containing MxA promoter.; type: functional; conditions: 30 µM
[7] = molecular target: T4, Tyrosyl-tRNA synthetase, putative (Trypanosoma cruzi (strain CL Brener)) (UniProt Q4DSP6); experiment: Trypanosoma cruzi tyrosyl tRNA synthetase (TcYRS) _High Tyrosine SOP; type: functional; conditions: 30 µM; also: in the data most compounds retested in dose-response had high values
T4 sequence (whole entry): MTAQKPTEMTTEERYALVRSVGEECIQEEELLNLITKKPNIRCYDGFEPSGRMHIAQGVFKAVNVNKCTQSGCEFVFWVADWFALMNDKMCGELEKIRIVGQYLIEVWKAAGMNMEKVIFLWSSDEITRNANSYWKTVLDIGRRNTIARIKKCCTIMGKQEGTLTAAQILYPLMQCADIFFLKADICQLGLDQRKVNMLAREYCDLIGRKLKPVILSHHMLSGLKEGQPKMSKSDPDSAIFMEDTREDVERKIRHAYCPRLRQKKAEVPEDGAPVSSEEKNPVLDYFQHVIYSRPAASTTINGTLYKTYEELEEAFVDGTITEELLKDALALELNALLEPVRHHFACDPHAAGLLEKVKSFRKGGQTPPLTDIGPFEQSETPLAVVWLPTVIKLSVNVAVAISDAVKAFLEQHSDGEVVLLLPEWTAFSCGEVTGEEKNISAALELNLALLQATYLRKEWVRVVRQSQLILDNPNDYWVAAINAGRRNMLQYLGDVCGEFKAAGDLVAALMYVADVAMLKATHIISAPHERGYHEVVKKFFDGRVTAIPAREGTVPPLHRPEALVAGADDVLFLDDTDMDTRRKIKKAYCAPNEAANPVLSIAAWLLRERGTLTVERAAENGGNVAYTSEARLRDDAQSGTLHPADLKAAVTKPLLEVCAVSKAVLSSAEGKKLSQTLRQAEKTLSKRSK

[8] = molecular target: T4, Tyrosyl-tRNA synthetase, putative (Trypanosoma cruzi (strain CL Brener)); experiment: Trypanosoma cruzi tyrosyl tRNA synthetase (TcYRS) SOP; type: functional; conditions: 30 µM
[9] = molecular target: Chromo domain-containing protein 1 (Saccharomyces cerevisiae (strain ATCC 204508 / S288c) (Baker's yeast)) (UniProt P32657); experiment: ScCHD-1 Enzyme Inhibition Assay; type: functional; conditions: 30 µM; also: in the data most compounds retested in dose-response had high values
Sequence of Chromo domain-containing protein 1 (Saccharomyces cerevisiae (strain ATCC 204508 / S288c) (Baker's yeast)) (P32657 whole entry, the tested form may be a part): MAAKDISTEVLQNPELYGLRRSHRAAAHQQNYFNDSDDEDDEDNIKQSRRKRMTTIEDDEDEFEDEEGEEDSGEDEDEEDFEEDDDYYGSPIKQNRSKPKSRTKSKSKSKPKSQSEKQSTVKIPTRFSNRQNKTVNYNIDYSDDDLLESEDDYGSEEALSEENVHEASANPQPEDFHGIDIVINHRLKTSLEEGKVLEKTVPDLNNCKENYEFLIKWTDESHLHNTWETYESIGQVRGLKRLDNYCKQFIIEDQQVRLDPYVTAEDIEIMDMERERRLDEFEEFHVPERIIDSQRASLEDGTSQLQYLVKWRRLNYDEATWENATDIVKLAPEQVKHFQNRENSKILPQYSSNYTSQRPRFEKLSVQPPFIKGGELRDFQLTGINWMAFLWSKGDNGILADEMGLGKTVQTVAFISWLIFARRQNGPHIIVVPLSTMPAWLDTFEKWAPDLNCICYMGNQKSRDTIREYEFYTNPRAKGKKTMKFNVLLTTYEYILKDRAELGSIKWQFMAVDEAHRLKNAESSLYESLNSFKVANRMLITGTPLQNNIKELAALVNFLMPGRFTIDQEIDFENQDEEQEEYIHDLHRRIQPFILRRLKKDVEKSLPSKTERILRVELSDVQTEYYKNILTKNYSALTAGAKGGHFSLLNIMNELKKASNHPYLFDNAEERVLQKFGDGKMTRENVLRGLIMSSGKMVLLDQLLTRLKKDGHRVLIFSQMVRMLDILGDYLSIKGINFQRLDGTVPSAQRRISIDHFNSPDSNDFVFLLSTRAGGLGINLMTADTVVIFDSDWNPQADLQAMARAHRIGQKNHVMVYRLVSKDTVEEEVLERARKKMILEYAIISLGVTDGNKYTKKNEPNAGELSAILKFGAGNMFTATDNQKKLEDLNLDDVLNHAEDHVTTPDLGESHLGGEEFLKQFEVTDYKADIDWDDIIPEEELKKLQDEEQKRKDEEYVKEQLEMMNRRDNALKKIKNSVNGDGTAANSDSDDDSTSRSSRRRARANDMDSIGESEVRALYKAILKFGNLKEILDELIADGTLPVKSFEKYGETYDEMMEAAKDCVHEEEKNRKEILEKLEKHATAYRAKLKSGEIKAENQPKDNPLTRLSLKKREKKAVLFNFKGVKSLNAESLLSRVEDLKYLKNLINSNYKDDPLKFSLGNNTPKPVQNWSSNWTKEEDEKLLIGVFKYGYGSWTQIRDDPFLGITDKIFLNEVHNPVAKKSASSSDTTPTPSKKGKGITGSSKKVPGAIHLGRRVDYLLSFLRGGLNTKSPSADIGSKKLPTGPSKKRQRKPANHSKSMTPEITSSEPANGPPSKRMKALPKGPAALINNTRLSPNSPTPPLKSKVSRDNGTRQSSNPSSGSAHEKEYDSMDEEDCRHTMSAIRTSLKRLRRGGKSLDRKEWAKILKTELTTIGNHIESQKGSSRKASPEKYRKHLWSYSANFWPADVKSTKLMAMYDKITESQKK

Sequence of Protein translocase subunit SecA (Escherichia coli (strain K12)) (P10408 whole entry): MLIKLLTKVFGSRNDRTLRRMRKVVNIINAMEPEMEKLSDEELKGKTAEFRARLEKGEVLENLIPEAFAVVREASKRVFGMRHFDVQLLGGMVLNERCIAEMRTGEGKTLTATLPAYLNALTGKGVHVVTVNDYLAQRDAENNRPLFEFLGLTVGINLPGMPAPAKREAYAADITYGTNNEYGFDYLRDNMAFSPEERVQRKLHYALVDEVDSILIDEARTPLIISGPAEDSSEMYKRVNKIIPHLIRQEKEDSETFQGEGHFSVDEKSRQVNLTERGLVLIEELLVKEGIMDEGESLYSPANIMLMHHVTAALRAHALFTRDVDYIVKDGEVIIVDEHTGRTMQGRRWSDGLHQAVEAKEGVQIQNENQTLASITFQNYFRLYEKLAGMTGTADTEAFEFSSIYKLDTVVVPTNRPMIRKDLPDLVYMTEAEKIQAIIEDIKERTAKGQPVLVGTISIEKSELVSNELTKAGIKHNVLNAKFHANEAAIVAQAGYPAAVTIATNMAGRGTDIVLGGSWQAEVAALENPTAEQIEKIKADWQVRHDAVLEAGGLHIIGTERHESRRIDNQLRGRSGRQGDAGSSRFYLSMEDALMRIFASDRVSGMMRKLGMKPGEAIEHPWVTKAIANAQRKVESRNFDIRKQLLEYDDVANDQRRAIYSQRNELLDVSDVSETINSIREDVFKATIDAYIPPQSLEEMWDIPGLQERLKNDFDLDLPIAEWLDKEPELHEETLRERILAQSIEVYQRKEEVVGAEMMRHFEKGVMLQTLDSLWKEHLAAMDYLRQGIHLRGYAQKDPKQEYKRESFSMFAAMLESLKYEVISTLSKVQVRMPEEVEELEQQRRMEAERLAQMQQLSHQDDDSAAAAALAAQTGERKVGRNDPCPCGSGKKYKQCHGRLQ
Sequence of Sialic acid-binding Ig-like lectin 9 (Homo sapiens) (Q9Y336 whole entry): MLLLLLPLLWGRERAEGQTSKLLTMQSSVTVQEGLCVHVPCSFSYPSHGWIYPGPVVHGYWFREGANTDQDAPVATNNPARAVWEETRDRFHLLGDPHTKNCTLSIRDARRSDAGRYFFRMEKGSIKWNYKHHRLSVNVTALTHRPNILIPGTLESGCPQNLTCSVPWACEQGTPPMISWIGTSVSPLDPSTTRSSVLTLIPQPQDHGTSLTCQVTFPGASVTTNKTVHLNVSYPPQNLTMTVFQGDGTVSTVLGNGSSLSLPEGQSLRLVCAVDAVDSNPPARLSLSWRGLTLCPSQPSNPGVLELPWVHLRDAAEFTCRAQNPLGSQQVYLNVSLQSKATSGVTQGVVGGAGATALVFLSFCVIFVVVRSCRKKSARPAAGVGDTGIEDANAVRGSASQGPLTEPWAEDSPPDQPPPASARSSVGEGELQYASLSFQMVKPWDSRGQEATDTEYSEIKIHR

SMILES | Percent Effect [1] [%] | Percent Effect [2] [%] | Percent Effect [3] [%] | Percent Effect [4] [%] | Percent Effect (Trypanosoma cruzi) [%] | Percent Effect [5] [%] | Percent Effect [6] [%] | Percent Effect (Homo sapiens) [%] | Percent Effect [7] [%] | Percent Effect [8] [%] | Percent Effect [9] [%]
CCS(=O)(=O)c1ccccc1N1CCC(NC(=O)NC2CCCC2)CC1 | -5.55 | 10.8 | 5.69 | 8.77 | 0.279 | -3.14 | -1.62 | 16 | 6.93 | 13.4 | -1.94
CN(C)C(=O)COCc1cncc2c1CCN(Cc1cnn(C)c1)C2 | -4.54 | 10.4 | 1.37 | 20 | 0.0983 | -6.9 | 11.8 | 10.6 | 3.23 | 8.64 | -2.53
CCN(CC)CCNC(=O)c1nn(CC)cc1Cl | 0.115 | 20 | -10.1 | -7.51 | 2.55 | -10.7 | 9.43 | 29.3 | 5.29 | 10.3 | -9.1
CCOc1ccc(NC(=O)NCc2csc(NC)n2)cc1C | -1.88 | 10.8 | -11.1 | 14.3 | 1.95 | 0.924 | -1.26 | 19.8 | 12.9 | 23.2 | -3.54
CN(C)C(=O)N1CCN(C(=O)CCc2ccccc2)[C@H]2CS(=O)(=O)C[C@H]21 | -0.417 | 5.41 | -5.99 | 6.47 | 4.44 | -2.86 | 15.3 | 23.4 | 8.99 | 9.76 | -2.21
Cc1cncc(C(=O)N2CCC(Cn3cc(-c4ccsc4)nn3)CC2)c1 | -2.48 | 2.7 | 0.205 | 2.1 | -3.86 | -0.476 | 11.6 | 7.16 | 1.59 | 9.76 | -1.22
CC(C)S(=O)(=O)N1CCC(c2cc3n(n2)[C@@H](C(F)(F)F)C[C@@H](C)N3)C1 (stereo not given in full) | -0.301 | 5.33 | -46.3 | 0.653 | 4.13 | -1.63 | 5.02 | 9.18 | 4.25 | 6.41 | -0.108
CCN(Cc1ccc(OC)c(F)c1)C(=O)c1ccc(C)[nH]c1=O | -3.17 | 10.5 | 2.62 | 9.42 | -0.188 | 2.3 | 4.68 | 8.35 | 8.33 | 19.5 | -8.67
Cc1noc(C)c1-c1cccc(CC2CCN(C(=O)c3cc[nH]n3)C2)n1 (stereo not given) | -2.86 | 10.7 | 9.02 | 7.09 | -2.95 | -1.17 | 8.72 | 15.2 | 4.25 | 8.97 | -0.89
Cc1cc2c(=O)n3c(nc2s1)CCN(C(=O)c1ccncc1)CC3 | 0.412 | 1.35 | 20.6 | 7.55 | -4.74 | 3.02 | 9.98 | 0.756 | 2.15 | 6.49 | -4.17
